Measured values from the supplement of paper PMC3334620.
In all, about 33,000 sequences were measured (“E-score (-0.5 to 0.5)”: median about -0.015, highest 2% from about 0.3 on). The sample holds the highest values, similar sequences and a random draw of the others, so the mix is not that of the screen.

Target: T1, Abf1 (UniProt P14164)
T1 sequence: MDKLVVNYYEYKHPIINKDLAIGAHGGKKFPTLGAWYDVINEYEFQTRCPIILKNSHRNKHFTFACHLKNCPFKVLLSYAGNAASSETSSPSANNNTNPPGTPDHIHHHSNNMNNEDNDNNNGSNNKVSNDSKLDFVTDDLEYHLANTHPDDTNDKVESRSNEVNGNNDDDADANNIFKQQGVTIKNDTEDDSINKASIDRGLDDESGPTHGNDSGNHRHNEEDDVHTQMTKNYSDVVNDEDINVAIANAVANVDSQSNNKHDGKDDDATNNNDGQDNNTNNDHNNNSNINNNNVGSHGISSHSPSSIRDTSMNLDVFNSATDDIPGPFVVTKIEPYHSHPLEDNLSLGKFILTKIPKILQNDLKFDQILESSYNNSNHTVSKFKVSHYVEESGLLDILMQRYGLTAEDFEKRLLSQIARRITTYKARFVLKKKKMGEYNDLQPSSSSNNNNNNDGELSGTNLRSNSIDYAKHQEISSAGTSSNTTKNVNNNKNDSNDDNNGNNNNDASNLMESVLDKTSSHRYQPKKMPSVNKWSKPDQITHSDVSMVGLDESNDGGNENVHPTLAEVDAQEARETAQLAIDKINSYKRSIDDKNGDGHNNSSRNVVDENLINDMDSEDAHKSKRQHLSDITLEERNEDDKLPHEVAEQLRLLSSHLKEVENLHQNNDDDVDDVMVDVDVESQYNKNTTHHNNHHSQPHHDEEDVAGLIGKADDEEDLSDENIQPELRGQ
Assay: PBM E-score (8-mer binding enrichment) (E-score (-0.5 to 0.5)); higher = stronger / more preferred TF binding
Conditions: protein concentration: 200 nM; construct: GST-full length
How it was run: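 Yeast transcription factors, full-length or as DNA-binding domains, were expressed with a GST tag using PURExpress in vitro transcription/translation. At about 100-200 nM they were applied to universal all-10-mer Agilent arrays, double-stranded by primer extension on fresh or once-stripped slides. Fluorescent anti-GST detected bound protein, and masliner normalised the scans. E-scores for ungapped eight-base words, pooled with reverse complements, came from the Universal PBM Analysis Suite.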

Sequence | PBM E-score
AAGGCTTA | -0.214
TGAATTCA | 0.171
GGACGGTA | 0.134
AATAAATG | 0.149
AGATCAAG | 0.112
CGAACAGC | -0.165
ATGTACGC | 0.027
AAGCCGTA | 0.193
GCATCCGA | -0.146
AGTGACAT | 0.43
AGTATTTC | 0.209
ATCGAAAA | 0.0388
CCGACAAA | -0.0368
CTAAGCGA | -0.0187
ATACCGAA | 0.189
AGTATCAT | 0.286
ACCGTATG | 0.27
CACTCGGC | -0.0263
AGATAATA | 0.107
ACACGTCA | 0.151
CATTGGTC | -0.0867
ACCGTACG | 0.34
ATGATAAG | 0.291
AAAAGGCT | -0.0975
TACACTAA | 0.114

Sequence | PBM E-score
AGGTTACT | 0.024
GTGATAAA | 0.412
TCGCACAA | 0.167
AAACTCTA | -0.144
AGAAGGCG | -0.119
CGATCACG | 0.298
ACCTTTTG | -0.00807
ATCACGAC | 0.363
GAAGTGAA | 0.064
ACACGACC | -0.00503
ATACGGTA | 0.319
ATTGATCA | 0.267
AGTCGTGA | 0.249
CGTGCAAG | 0.169
GGTCGTAC | 0.212
GTTGGTCA | 0.221
CTAATTCC | 0.0379
GCGACTAC | -0.134
AACACTCC | -0.121
CAATGCCG | -0.0313
ACGGACGA | 0.263
CGAATGAA | -0.164
CTAAATCC | 0.0568
GTAGCCCA | 0.0106
AACGAAAC | 0.101

Sequence | PBM E-score
AAGGGTTA | 0.0193
GATGCCAC | 0.049
CCACTGGC | -0.107
TGGGGCAA | -0.281
TGATATCA | 0.34
TAGTGTGA | 0.137
ACGTATAT | 0.193
CTGATAAA | 0.112
GCGTACAC | 0.0451
ATACGAAG | 0.328
AGACGACG | 0.235
AAGATCGT | 0.332
TAACGAGA | 0.295
ACTGACAA | 0.129
AAGTGACG | 0.352
ACGAACAA | 0.331
CGTGGTAC | 0.161
CCGTGCGA | 0.354
ATATTAAA | 0.33
CCCCTGGA | -0.17
TACGAATA | 0.25
CGACAAAC | 0.167
CGAGTTAG | 0.148
GGGCCGTA | 0.244
GCTTCGTA | 0.313

Sequence | PBM E-score
CATATTAA | 0.315
CCGTATAA | 0.418
CATTATCA | 0.329
CGTTCGTA | 0.345
AGCGTCAC | -0.00719
AGGGTGAG | -0.102
CATCGTGC | 0.314
TGTCGTAA | 0.103
GTAGTGAA | 0.0467
AGTGACCG | 0.125
ATCACGTA | 0.218
GAACGAGA | 0.0551
CTCTGTGA | -0.118
AAGACAAT | 0.138
ATAAACGG | 0.273
AAAGTGCG | -0.105
GCGAAAGA | -0.024
ACCGTTTG | 0.103
CCGCGACA | 0.154
ACGCACGC | -0.0387
AAGATATA | 0.162
CGATGACG | 0.136
CTACAAAA | 0.139
CCACCTAG | -0.225
AACGGTGA | 0.135

Sequence | PBM E-score
ATTAGATC | -0.00144
TAATGATA | 0.348
ATGACGAA | 0.319
TAATATTA | 0.361
TGACTTAA | 0.061
ATATCATC | 0.408
AACGCAAC | 0.0366
GACGAAGA | 0.253
AACCGTCG | 0.298
GTGTGATA | 0.327
ACCTTGGG | -0.0211
GTCATTTA | 0.313
CACGGTTC | 0.154
CCCCAACG | -0.0545
GTACGAAA | 0.376
ATCTACGA | 0.233
CCCTTAGG | -0.0737
CCAACAGG | -0.363
TATTGACA | -0.0437
ATAGATCA | 0.267
AGTTAACT | -0.0757
AATGTCAC | 0.416
GATACGAA | 0.309
ATTATGCC | 0.0573
AATGATTA | 0.273

Sequence | PBM E-score
AACCTGGC | -0.112
CATCCGAC | 0.151
AGCACACC | -0.13
AATTTGAC | 0.183
ACATATCA | 0.341
ACGGGTCC | 0.142
AAAATCAC | 0.352
ACGAAGTA | 0.169
CAATGAGA | -0.0863
AAAGAAGG | -0.118
GAACGAAC | 0.121
CGTGTGAA | 0.311
AATCATCG | 0.179
ACGCAGTC | -0.224
AACCGGTC | -0.154
GCCGTACA | 0.294
ATCTCGCG | 0.206
CGGGCACC | -0.0646
AACCGGGC | -0.103
ATCATTTC | 0.312
ACGACGAG | 0.156
CTTCGTGA | 0.317
GAAATGAA | 0.164
CAGTAGGA | -0.109
GATTATCC | 0.152

Sequence | PBM E-score
ACGGCGCC | 0.184
CGGTCAAC | 0.0203
GCCTCCAA | -0.121
GTCGTCAA | 0.222
GTACGATA | 0.259
ATAATAAA | 0.2
ATTTATCA | 0.314
CGCCGTCA | 0.199
TTACGGAA | 0.124
GTGTACGA | 0.337
AACGATCT | 0.303
AATAGTAC | 0.132
ATCGCCCC | -0.113
CAATCACC | 0.0554
ACTCGTTG | -0.00197
TCGATCGA | -0.141
CTTCACGA | 0.2
CGACATTC | 0.0424
GAGAGTGC | -0.192
ACAGTCGC | -0.0877
GCGTCGCA | -0.0267
CTCATGTC | 0.0937
